D3 antag: antagonists of human D3 dopamine receptor | actives 2.5% (n = 360,000) | max response, negative = inhibition, % | P35462 | D3R cells, DiscoveRx beta-arrestin luminescence, antagonist mode; stronger effect = lower value; in the data active = max response below about -50%; inconclusive = no clear call, values can overlap the other calls; note: % is set by controls: 0 for no effect and ±100 for the full control effect
Target sequence (P35462 whole entry, looked up): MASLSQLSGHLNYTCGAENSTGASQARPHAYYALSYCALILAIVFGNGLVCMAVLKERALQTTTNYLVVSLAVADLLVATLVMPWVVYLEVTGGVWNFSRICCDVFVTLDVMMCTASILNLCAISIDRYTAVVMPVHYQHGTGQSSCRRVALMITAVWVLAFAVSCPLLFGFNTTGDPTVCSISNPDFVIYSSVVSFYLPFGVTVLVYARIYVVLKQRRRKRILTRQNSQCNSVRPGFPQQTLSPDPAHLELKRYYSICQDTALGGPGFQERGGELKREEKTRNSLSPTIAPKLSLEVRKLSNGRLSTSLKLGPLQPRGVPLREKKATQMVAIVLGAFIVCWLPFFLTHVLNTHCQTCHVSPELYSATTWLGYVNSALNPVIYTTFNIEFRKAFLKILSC
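Cells expressing the human receptor were seeded at 1500 cells/well, incubated overnight at 37 degrees C in 5% CO2, then exposed to library compounds with dopamine controls for 90 minutes at 37 degrees C before luminescent detection.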
SW480 rerep: induces DNA re-replication in SW480 colon adenocarcinoma cells. SW480 DNA re-replication, Hoechst DNA content imaging, 48 h. Potency, µM (series often up to 46.1 µM), for the others: at the top dose re-replication activation, most hits filed as activators. actives 1.8% (n = 340,000); note: potency is the fitted concentration of half-maximal effect; % of control where 0% means no effect; nearly all actives have a fitted effect of over 55% in size
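Compounds, transferred as 23 nL by pin tool, were incubated with cells for 48 hr; DNA content per nucleus was then quantified by Hoechst staining and fluorescence plate imaging.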
MCF10A rerep: induces DNA re-replication in MCF 10a normal breast cells | MCF 10A DNA re-replication, Hoechst nuclear intensity, 48 h | Potency, µM (top dose mostly 46.1 µM), without a hit: top-dose activity, positive = re-replication, hits mostly activators | actives 2.9% (n = 350,000) | AID 624296; note: potency is the fitted concentration of half-maximal effect; % of control where 0% means no effect; nearly all actives have a fitted effect of over 50% in size
D3 ag: activates the human D3 dopamine receptor. D3R DiscoveRx beta-arrestin cells, luminescence, 90 min. AID 652048. actives 0.58% (n = 410,000). P35462. max activation, %; in the data active = max activation above about 30%; note: 0% is about no effect
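Cells at 1500/well, incubated overnight, then treated with pinned compounds (dopamine as control) for 90 min at 37 degrees C. DiscoveRx reagent added for 30 - 60 minutes at room temperature; luminescence read.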
KB-3-1 cytotox: kills parental KB-3-1 adenocarcinoma cells | KB-3-1 viability, CellTiter-Glo ATP luminescence, 72 h | Potency, µM (doses to about 46.1 µM), hits mostly cytotoxic | actives 1.4% (n = 400,000); note: potency is the fitted concentration of half-maximal effect; % is set by controls: 0 for no effect and ±100 for the full control effect; nearly all actives have a fitted effect of over 60% in size
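72 h, 37 °C compound treatment of KB-3-1 parental cells; CellTiter-Glo added, 10 min, luminescence read. Data corrected against DMSO-only plates and normalized before curve fitting.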
KB-V1 cytotox: kills drug-selected multidrug resistant KB-V1 cells. actives 3.4% (n = 400,000). KB-V1 MDR cells viability, CellTiter-Glo, 72 h. Potency, µM (top dose mostly 46.1 µM), usual class: cytotoxic; note: potency is the fitted concentration of half-maximal effect; % is set by controls: 0 for no effect and ±100 for the full control effect; nearly all actives have a fitted effect of over 60% in size
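Luminescent ATP read-out (CellTiter-Glo, 10 min) measures survival of drug-selected KB-V1 MDR cells after 72 h, 37 degrees C compound exposure. Medium: phenol-red-free DMEM, 10% FBS. Values from fitted concentration-response curves.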
Active calls of the source: *; i = inactive; ? = inconclusive; . = no result given. Shown are actives, neighbours in structure and some others; about 8.9% of the full set was active somewhere. Unless noted, calls come from the whole dose curve; as a rule, active = well fitted curve in the direction sought with a large enough effect; inconclusive = small, poorly fitted or top-dose-only effect, or another doubt; inactive = no such curve, though single readings can be large; an effect the other way counts as inactive or inconclusive.

SMILES	D3 antag	SW480 rerep	MCF10A rerep	D3 ag	KB-3-1 cytotox	KB-V1 cytotox
CCC(=O)N1CCc2cc(Br)cc(S(=O)(=O)CCC(=O)Nc3cccc(Cl)c3)c21	.	.	.	-4	i	i
Cc1ccccc1N=Cc1cc2c(cc1O)OC(N)=C(C#N)C2c1ccccc1 (configuration not stated)	0	?	18µM*	4	i	?
CC1=Nc2ccc(C)cc2/C1=C/c1c(N)n2oc(C)cc2nc1=O	-19	2%	18µM*	6	?	?
Cc1cc(C)c2[nH]c(=O)c(C(c3nnnn3CC3CCCO3)N3CCC(C)CC3)cc2c1 (configuration not stated)	14	?	19%	2	i	4.6µM*
COc1ccc(OC)c(NC(=O)Cn2cc(C(=O)c3cccs3)c3ccccc32)c1	.	.	.	-8	.	.
CCC(C)(C)NC(=O)C(c1sccc1C)N(Cc1ccco1)C(=O)c1csnn1 (configuration not stated)	7	-8%	5%	1	i	i
CCc1ccc(Nc2n[n+](-c3ccccc3)c(-c3c(Cl)cccc3Cl)s2)cc1	-5	?	?	-30	23µM*	?
Cc1ccc2[nH]c(=O)c(CN(CCCO)Cc3nnnn3Cc3ccco3)cc2c1	.	.	.	.	?	i
COc1ccc(N2CCN(C(=O)c3cc(N4C(=O)C5C6CCC(C6)C5C4=O)ccc3Cl)CC2)cc1 (configuration not stated)	-17	-75%	-52%	-2	?	4.6µM*
O=C(N/N=C/c1c[nH]c2ccccc12)c1ccn(Cc2ccc(Cl)cc2Cl)n1	11	-1%	?	-3	i	i
COc1ccccc1NC(=O)Cn1c(=O)c(CNc2ccc(C)cc2)cc2cc3c(cc21)OCCO3	.	.	.	0	i	i
Cc1ccc(Nc2nc3ccccc3c3nnc(C)n23)c(C)c1	.	.	.	12	i	i
Cc1cc(C)c2c(=O)cc(C(=O)NCc3ccc(S(N)(=O)=O)cc3)oc2c1	.	.	.	0	i	?
COc1ccc(CCNC(=O)c2cccnc2)cc1	9	?	16µM*	13	i	i
Cc1cccc(CCN(C(=O)c2snc(C(N)=O)c2N)C(C(=O)NCC2CCCO2)c2ccc(F)cc2)c1 (configuration not stated)	8	?	?	2	i	21µM*
O=C(COC(=O)c1ccccc1[N+](=O)[O-])NNC(=O)c1cccs1	-11	-5%	-1%	-6	i	i
O=C(NCCN1CCCCC1)Nc1ccc(Br)cc1	-54*	13%	9%	-13	i	i
O=C(N/N=C/C(Cl)=C/c1ccc([N+](=O)[O-])cc1)C(=O)Nc1ccccc1C(=O)O	1	25%	5%	1	7.3µM*	2.1µM*
COc1ccc(CCNC(=O)c2c(C)oc3nc(C)nc(N4CCOCC4)c23)cc1OC	.	.	.	2	.	.
COc1ccc(/C=C\C(=O)c2c(O)ccc3c(C)cc(=O)oc23)cc1OC	0	?	?	-10	16µM*	21µM*
COC(=O)[C@@H]1OC(=O)[C@H]2O[C@@]23[C@@]1(C)CC[C@@H]1[C@@]2(C)C=CC(=O)OC(C)(C)[C@@H]2CC(=O)[C@]13C	0	-8%	-5%	46*	i	i
O=C(Nc1ccc(F)cc1)NC1CCN(Cc2ccccc2)CC1	-28	3%	4%	3	i	i
Cc1ccc2nsnc2c1NC(=O)c1ccc(-c2cc(Cl)ccc2Cl)o1	-18	13µM*	18%	8	?	?
COc1cc(C(C)=O)ccc1OCC(O)CN1CCN(c2ccc(C)cc2C)CC1 (configuration not stated)	-67*	-5%	22%	-13	i	?
Cn1c(C=O)c(-c2ccc3cc[nH]c3c2)c2ccccc21	15	?	?	31*	i	?

Screens from PubChem BioAssay.
